# Measurements reported in PubChem BioAssay (EPA / NIEHS).
# Activity calls are given as the source filed them. The calls were made as follows: active = hit-call score of the fitted dose curve at least 0.9, where 1 is the maximum; inactive = score below 0.9.
# Tests used:
# [1] = biological target: Bile acid receptor (Homo sapiens) (UniProt Q96RI1); test: ATG_IR1_CIS: Attagene CIS-FACTORIAL HepG2 Assay for human Nuclear Receptor Subfamily 1 Group H Member 4 (NR1H4), IR1 submotif (AID 2282946); settings: IR1 reporter transcription, actives raise or lower the signal
# In short: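 Transient MRTU transfection, HepG2; 24 h dosing; RNA → RT-PCR → 6-FAM primer extension → HpaI digest → capillary electrophoresis fluorescence. Gain/loss of signal fitted relative to DMSO.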
# [2] = ATG_ISRE_CIS: Attagene CIS-FACTORIAL HepG2 Assay for human Interferon Regulatory Factor 1 (IRF1) binding to an Interferon-Stimulated Response Element (ISRE) (AID 2282948); settings: HepG2 ISRE cis-reporter (Attagene), mRNA transcription readout; actives raise or lower the signal
# In short: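 Quantitation relies on labelled RT-PCR fragments separated by capillary electrophoresis. Human HepG2 cells bearing cis-promoter reporter constructs were treated 24 h; DMSO served as baseline for bidirectional fitting.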
# [3] = ATG_M_32_CIS: Attagene CIS-FACTORIAL HepG2 Assay for M32 Transcription Factor (Internal Marker) (AID 2282949); settings: HepG2 Attagene cis-factorial M32 reporter, mRNA; actives raise or lower the signal;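 also: background control marker of the multiplexed CIS panel rather than a real target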
# In short: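 Following 24 h chemical exposure of HepG2 cells transiently expressing cis-promoter reporter constructs, reporter transcript levels were determined by RT-PCR with fluorescent labelling and capillary electrophoresis, then fitted bidirectionally against DMSO.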
# [4] = ATG_M_06_CIS: Attagene CIS-FACTORIAL HepG2 Assay for M06 Transcription Factor (Internal Marker) (AID 2282950); settings: HepG2 Attagene CIS-FACTORIAL M06 internal marker reporter; actives raise or lower the signal
# In short: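 HepG2 cells transiently transfected with cis-regulated multiple reporter transcription units were exposed to chemical for 24 h; reporter mRNA was quantified by RT-PCR, 6-FAM primer labelling, HpaI digestion and capillary electrophoresis, fitted bidirectionally against DMSO.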
# [5] = biological target: Hepatocyte nuclear factor 6 (Homo sapiens) (UniProt Q9UBC0); test: ATG_HNF6_CIS: Attagene CIS-FACTORIAL HepG2 Assay for human Hepatocyte Nuclear Factor 6 (HNF6) (AID 2282952); settings: HepG2 Attagene cis-factorial HNF6 reporter transcription; actives raise or lower the signal
# In short: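 Reporter mRNA induction or loss in HepG2 after 24 h exposure; transient cis-MRTU transfection; fragments quantified by capillary electrophoresis; bidirectional analysis, DMSO as negative control.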
# [6] = biological target: Heat shock factor protein 1 (Homo sapiens) (UniProt Q00613); test: ATG_HSE_CIS: Attagene CIS-FACTORIAL HepG2 Assay for human Heat Shock Transcription Factor 1 (HSE) (AID 2282953); settings: HepG2 HSE cis-reporter, Attagene RNA transcription; actives raise or lower the signal
# In short: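 HepG2 cells transiently transfected with multiple reporter transcription units under cis-regulatory promoter control, measuring endogenous transcription factor activity. After 24 h chemical exposure, reporter mRNA quantified by RT-PCR, fluorescent labelling, HpaI digestion and capillary electrophoresis; bidirectional fit versus DMSO.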
# [7] = ATG_MRE_CIS: Attagene CIS-FACTORIAL HepG2 Assay for human Metal Responsive Element (MRE) (AID 2282954); settings: HepG2 MRE cis-reporter transcription, Attagene multiplex; actives raise or lower the signal
# In short: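 HepG2 cells transiently transfected with multiple cis-element reporter units measure endogenous MTF1-driven transcription. After 24 h compound exposure, reporter mRNA is quantified by RT-PCR with 6-FAM labelling, HpaI digestion and capillary electrophoresis; bidirectional fits versus DMSO.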
# [8] = ATG_PBREM_CIS: Attagene CIS-FACTORIAL HepG2 Assay for human Phenobarbital-responsive Enhancer Module (PBREM) (AID 2282955); settings: HepG2 PBREM cis-reporter, Attagene multiplexed transcription; actives raise or lower the signal
# In short: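 Reporter mRNA read by RT-PCR, 6-FAM primer extension, HpaI digestion and capillary electrophoresis. Transfected HepG2 cells, 24 h compound exposure. Gain or loss of signal fitted bidirectionally relative to DMSO baseline.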
# [9] = biological target: Paired box protein Pax-6 (Homo sapiens) (UniProt P26367); test: ATG_Pax6_CIS: Attagene CIS-FACTORIAL HepG2 Assay for human Paired Box 6 (PAX6) (AID 2282956); settings: HepG2 CIS-FACTORIAL PAX6 reporter transcription, RNA readout; actives raise or lower the signal
# In short: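 After twenty-four hours of chemical exposure, transfected HepG2 cells are harvested for RNA. Cis-promoter reporter transcripts are amplified, fluorescently labelled and sized by capillary electrophoresis, with gain and loss of signal scored against DMSO.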
# [10] = ATG_PXRE_CIS: Attagene CIS-FACTORIAL HepG2 Assay for human Pregnane X Receptor Element (PXRE) (AID 2282957); settings: HepG2 Attagene CIS-FACTORIAL PXRE reporter, mRNA; actives raise or lower the signal
# In short: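 Transiently transfected HepG2 cells were dosed and incubated for 24 h. RNA was then isolated, DNase-treated, reverse-transcribed and reporter sequences amplified. Labeled, HpaI-digested fragments were quantified by capillary electrophoresis against DMSO.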
# [11] = ATG_PPRE_CIS: Attagene CIS-FACTORIAL HepG2 Assay for human Peroxisome Proliferator-activated Response Element (PPRE) (AID 2282958); settings: HepG2 PPRE cis-element reporter, Attagene transcription factor profiling; actives raise or lower the signal
# In short: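 Read-out: fluorescent reporter mRNA fragments resolved by capillary electrophoresis after RT-PCR. HepG2 cells carried transiently transfected PPRE-driven cis reporter constructs and were dosed for 24 h; gain or loss of signal fitted relative to DMSO.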
# [12] = ATG_RORE_CIS: Attagene CIS-FACTORIAL HepG2 Assay for human RAR-related Orphan Receptor Element (RORE) (AID 2282959); settings: HepG2 Attagene cis-factorial RORE reporter, mRNA; actives raise or lower the signal
# In short: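 Readout: fluorescent reporter mRNA by RT-PCR plus capillary electrophoresis, 24 h after dosing transfected HepG2 cells. Endogenous transcription factor activity on a cis promoter element is measured. Gain or loss of signal fitted against DMSO.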
# [13] = ATG_Sox_CIS: Attagene CIS-FACTORIAL HepG2 Assay for human SRY-box transcription factor (SOX) (AID 2282960); settings: HepG2 Attagene cis-factorial SOX reporter, mRNA; actives raise or lower the signal
# In short: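 Read-out: fluorescent RT-PCR products of SOX1-linked reporter transcripts resolved by capillary electrophoresis, fitted bidirectionally against DMSO. Transiently transfected HepG2 cells, 24 h after chemical exposure, endogenous transcription factor activity.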
# [14] = biological target: Transcription factor Sp1 (Homo sapiens) (UniProt P08047); test: ATG_Sp1_CIS: Attagene CIS-FACTORIAL HepG2 Assay for human Specificity Protein 1 (Sp1) (AID 2282961); settings: HepG2 Sp1 cis-reporter transcription, actives raise or lower the signal
# In short: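 Read-out: fluorescence of 6-FAM-labeled, HpaI-digested RT-PCR products separated by capillary electrophoresis. HepG2 cells carried transfected cis-element reporter units and were exposed to chemicals for 24 h; gain or loss of signal fitted relative to DMSO.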
# [15] = ATG_SREBP_CIS: Attagene CIS-FACTORIAL HepG2 Assay for human Sterol Regulatory Element Binding (SREBP) (AID 2282962); settings: HepG2 Attagene cis-factorial SREBP reporter, mRNA; actives raise or lower the signal
# In short: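 Twenty-four hours after chemical dosing of transfected HepG2 cultures, reporter RNA was converted to cDNA, amplified, end-labelled with 6-FAM and resolved by capillary electrophoresis. Responses were fitted relative to DMSO.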
# [16] = biological target: Signal transducer and activator of transcription 3 (Homo sapiens) (UniProt P40763); test: ATG_STAT3_CIS: Attagene CIS-FACTORIAL HepG2 Assay for human Signal Transducer and Activator of Transcription 3 (STAT3) (AID 2282963); settings: HepG2, Attagene cis-factorial STAT3 reporter transcription; actives raise or lower the signal
# In short: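 HepG2 cells transiently transfected with cis-element-driven multiple reporter transcription units; after 24 h chemical exposure, reporter mRNA measured by RT-PCR, 6-FAM primer-extension labelling, HpaI digestion and capillary electrophoresis. Bidirectional fitting versus DMSO baseline.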
# [17] = biological target: Hypoxia-inducible factor 1-alpha (Homo sapiens) (UniProt Q16665); test: ATG_HIF1a_CIS: Attagene CIS-FACTORIAL HepG2 Assay for human Hypoxia Inducible Factor 1 (HIF1A) (AID 2282951); settings: HepG2 Attagene cis-factorial HIF1a reporter transcription; actives raise or lower the signal
# In short: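 RT-PCR/capillary electrophoresis fluorescence readout of reporter transcripts from endogenous-TF-driven cis elements in transfected HepG2 cells, 24 h exposure; activity fitted in both directions against DMSO controls.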
# [18] = ATG_TA_CIS: Attagene CIS-FACTORIAL HepG2 Assay for human TA Basal Promoter (AID 2282964); settings: HepG2 Attagene CIS-factorial TA basal promoter reporter; actives raise or lower the signal
# In short: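 HepG2 cells transiently transfected with multiplexed cis-promoter reporter units, dosed 24 h. Reporter mRNA measured by RT-PCR, 6-FAM labelling, HpaI digestion and capillary electrophoresis; bidirectional fit versus DMSO baseline, serving as background control.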
# [19] = ATG_TCF_b_cat_CIS: Attagene CIS-FACTORIAL HepG2 Assay for human T-Cell-Factor with beta-catenin (TCF/b-cat) (AID 2282965); settings: HepG2 TCF/beta-catenin cis-reporter transcription, actives raise or lower the signal
# In short: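 HepG2 cells transiently transfected with multiple cis-promoter-regulated reporter transcription units, so endogenous transcription factor activity is measured. Reporter mRNA read 24 hours after dosing by RT-PCR, fluorescent labelling and capillary electrophoresis; bidirectional fitting against DMSO.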
# Sequence of Heat shock factor protein 1 (Homo sapiens) (Q00613 whole entry, looked up): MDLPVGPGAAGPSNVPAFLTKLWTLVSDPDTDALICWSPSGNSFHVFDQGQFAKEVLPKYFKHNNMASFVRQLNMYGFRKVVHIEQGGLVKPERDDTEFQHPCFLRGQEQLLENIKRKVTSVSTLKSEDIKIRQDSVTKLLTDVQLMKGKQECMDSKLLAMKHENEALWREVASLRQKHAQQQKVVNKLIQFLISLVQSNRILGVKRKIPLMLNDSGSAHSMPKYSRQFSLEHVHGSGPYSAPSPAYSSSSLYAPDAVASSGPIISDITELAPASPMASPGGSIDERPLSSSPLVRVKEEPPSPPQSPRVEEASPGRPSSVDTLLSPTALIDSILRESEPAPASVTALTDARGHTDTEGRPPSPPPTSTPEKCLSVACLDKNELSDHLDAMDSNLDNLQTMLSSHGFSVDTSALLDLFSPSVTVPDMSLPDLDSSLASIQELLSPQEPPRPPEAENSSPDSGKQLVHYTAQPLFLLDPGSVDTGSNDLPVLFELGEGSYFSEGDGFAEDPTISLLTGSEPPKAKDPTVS
# Sequence of Hepatocyte nuclear factor 6 (Homo sapiens) (Q9UBC0 whole entry, looked up, the tested form may be a part): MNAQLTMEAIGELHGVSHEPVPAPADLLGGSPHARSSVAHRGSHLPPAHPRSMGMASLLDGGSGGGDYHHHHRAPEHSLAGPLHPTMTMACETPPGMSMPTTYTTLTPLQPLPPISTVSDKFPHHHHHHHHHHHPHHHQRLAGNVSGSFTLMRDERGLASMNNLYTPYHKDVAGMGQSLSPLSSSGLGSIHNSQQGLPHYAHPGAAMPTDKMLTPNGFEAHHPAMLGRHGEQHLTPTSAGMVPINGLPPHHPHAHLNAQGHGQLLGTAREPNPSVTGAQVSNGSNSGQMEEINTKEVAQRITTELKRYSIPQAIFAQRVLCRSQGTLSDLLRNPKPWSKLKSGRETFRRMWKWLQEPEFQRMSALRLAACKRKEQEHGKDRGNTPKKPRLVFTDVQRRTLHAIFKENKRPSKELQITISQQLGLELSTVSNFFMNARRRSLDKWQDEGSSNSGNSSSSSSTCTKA
# Sequence of Paired box protein Pax-6 (Homo sapiens) (P26367 whole entry, looked up): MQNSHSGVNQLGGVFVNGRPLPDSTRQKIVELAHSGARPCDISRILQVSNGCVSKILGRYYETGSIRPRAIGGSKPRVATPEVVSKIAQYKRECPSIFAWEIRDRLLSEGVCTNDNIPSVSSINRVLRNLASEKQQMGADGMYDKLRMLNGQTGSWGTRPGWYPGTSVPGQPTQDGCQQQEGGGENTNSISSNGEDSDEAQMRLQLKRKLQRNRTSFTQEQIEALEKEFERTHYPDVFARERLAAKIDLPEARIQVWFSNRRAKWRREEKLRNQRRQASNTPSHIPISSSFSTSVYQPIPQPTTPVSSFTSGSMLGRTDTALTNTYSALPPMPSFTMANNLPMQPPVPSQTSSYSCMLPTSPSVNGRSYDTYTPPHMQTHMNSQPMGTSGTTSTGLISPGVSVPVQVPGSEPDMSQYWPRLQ
# Sequence of Signal transducer and activator of transcription 3 (Homo sapiens) (P40763 whole entry, looked up): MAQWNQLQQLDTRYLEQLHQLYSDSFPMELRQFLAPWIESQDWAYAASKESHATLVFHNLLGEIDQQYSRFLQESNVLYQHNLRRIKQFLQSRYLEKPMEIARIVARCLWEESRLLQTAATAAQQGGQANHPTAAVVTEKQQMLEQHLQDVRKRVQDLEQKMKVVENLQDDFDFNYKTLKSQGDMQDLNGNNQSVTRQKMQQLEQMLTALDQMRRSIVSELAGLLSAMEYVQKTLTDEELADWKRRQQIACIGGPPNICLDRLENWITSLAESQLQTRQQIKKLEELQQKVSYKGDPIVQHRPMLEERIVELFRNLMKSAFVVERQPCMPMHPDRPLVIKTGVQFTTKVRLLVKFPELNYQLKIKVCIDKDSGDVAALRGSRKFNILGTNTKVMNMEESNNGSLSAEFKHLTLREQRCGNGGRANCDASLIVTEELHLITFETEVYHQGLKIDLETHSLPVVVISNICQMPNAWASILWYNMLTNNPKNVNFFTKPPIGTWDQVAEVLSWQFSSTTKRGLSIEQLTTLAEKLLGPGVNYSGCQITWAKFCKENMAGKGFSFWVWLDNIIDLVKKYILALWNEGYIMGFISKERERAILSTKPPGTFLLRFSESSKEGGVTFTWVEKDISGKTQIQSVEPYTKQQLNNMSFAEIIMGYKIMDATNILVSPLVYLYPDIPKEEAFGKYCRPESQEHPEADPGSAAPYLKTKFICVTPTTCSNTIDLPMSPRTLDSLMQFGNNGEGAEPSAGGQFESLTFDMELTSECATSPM
# Sequence of Transcription factor Sp1 (Homo sapiens) (P08047 whole entry, looked up): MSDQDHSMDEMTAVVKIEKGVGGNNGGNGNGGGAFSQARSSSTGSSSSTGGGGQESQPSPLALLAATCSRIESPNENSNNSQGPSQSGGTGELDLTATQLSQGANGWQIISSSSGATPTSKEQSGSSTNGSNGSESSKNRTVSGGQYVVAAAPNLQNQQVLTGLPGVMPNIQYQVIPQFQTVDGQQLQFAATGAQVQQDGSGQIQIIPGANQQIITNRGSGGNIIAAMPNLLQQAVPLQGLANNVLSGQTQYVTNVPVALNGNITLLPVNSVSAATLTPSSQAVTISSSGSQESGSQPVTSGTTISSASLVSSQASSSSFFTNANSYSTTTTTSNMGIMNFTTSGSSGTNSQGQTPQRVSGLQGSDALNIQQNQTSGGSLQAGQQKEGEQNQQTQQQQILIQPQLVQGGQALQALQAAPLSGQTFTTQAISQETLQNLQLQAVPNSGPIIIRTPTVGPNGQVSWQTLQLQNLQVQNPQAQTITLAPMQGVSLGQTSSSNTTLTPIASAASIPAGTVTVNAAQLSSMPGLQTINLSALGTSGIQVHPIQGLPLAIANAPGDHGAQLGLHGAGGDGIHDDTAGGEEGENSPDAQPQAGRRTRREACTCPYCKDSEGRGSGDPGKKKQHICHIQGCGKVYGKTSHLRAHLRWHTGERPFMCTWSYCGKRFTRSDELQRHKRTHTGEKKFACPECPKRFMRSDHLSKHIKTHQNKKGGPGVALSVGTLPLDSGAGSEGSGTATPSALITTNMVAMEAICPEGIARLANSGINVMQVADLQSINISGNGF
# Sequence of Bile acid receptor (Homo sapiens) (Q96RI1 whole entry, looked up): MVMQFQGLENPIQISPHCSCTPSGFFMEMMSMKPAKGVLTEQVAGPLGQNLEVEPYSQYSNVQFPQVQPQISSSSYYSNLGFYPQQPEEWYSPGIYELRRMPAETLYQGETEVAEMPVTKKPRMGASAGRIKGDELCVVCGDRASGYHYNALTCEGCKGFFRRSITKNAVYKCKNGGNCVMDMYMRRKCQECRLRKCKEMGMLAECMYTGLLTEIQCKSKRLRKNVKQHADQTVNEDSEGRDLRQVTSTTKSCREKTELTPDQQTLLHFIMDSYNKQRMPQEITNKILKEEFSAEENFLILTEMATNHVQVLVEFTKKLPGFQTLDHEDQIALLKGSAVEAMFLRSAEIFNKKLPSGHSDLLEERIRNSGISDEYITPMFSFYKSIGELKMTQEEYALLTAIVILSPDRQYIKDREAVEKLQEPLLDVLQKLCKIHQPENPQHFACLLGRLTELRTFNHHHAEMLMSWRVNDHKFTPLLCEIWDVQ
# Sequence of Hypoxia-inducible factor 1-alpha (Homo sapiens) (Q16665 whole entry, looked up): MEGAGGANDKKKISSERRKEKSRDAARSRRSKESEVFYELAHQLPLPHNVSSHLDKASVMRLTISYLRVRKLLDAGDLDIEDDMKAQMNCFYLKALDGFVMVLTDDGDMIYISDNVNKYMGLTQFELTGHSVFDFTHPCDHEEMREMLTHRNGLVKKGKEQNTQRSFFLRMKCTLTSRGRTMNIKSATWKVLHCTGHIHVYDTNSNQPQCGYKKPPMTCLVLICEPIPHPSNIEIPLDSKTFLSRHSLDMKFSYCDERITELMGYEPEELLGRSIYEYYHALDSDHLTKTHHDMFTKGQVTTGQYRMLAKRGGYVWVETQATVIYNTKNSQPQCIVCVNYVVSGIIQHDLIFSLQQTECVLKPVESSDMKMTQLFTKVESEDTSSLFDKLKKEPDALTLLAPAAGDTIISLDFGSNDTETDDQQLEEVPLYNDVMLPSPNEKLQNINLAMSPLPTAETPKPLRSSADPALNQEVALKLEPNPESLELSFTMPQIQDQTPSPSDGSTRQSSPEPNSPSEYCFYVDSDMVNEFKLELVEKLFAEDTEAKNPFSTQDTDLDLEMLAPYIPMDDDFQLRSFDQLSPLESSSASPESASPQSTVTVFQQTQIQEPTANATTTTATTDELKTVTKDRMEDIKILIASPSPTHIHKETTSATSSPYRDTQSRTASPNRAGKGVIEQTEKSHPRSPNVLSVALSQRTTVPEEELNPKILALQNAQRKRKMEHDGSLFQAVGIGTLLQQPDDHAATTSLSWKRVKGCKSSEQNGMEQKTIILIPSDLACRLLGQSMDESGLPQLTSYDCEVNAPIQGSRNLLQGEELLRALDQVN
smiles,measurement,setting,value
CNC(=O)Oc1ccc2c(c1)[C@]1(C)CCN(C)[C@@H]1N2C,outcome,[1],inactive
same,outcome,[2],inactive
same,outcome,[3],inactive
same,outcome,[4],inactive
same,outcome,[5],inactive
same,outcome,[6],inactive
same,outcome,[7],inactive
same,outcome,[8],inactive
same,outcome,[9],inactive
same,AC50,[10],38 µM (active)
same,outcome,[11],inactive
same,outcome,[12],inactive
same,outcome,[13],inactive
same,outcome,[14],inactive
same,outcome,[15],inactive
same,outcome,[16],inactive
O=Nc1ccc(Nc2ccccc2)cc1,AC50,[1],13.7 µM (active)
same,AC50,[2],25.4 µM (active)
same,outcome,[3],inactive
same,outcome,[4],inactive
same,AC50,[17],33.4 µM (active)
same,AC50,[5],25.2 µM (active)
same,AC50,[6],27.8 µM (active)
same,AC50,[7],20 µM (active)
same,AC50,[8],59.3 µM (active)
same,AC50,[9],33.4 µM (active)
same,AC50,[10],22.6 µM (active)
same,outcome,[12],inactive
same,AC50,[13],47.6 µM (active)
same,AC50,[14],55 µM (active)
same,AC50,[15],33.4 µM (active)
same,outcome,[16],inactive
same,outcome,[18],inactive
same,AC50,[19],20.9 µM (active)
C=CC(=O)NCOCC(C)C,outcome,[1],inactive
same,outcome,[2],inactive
same,outcome,[3],inactive
same,outcome,[4],inactive
same,outcome,[17],inactive
same,outcome,[5],inactive
same,outcome,[6],inactive
same,outcome,[7],inactive
same,outcome,[9],inactive
same,AC50,[10],21 µM (active)
same,outcome,[14],inactive
same,outcome,[15],inactive
same,outcome,[18],inactive
C=C(C)C(=O)OCc1ccccc1,outcome,[1],inactive
same,outcome,[2],inactive
same,outcome,[3],inactive
same,outcome,[4],inactive
same,outcome,[17],inactive
same,outcome,[5],inactive
same,outcome,[8],inactive
same,outcome,[9],inactive
same,outcome,[10],inactive
same,outcome,[12],inactive
same,outcome,[13],inactive
same,outcome,[14],inactive
same,outcome,[15],inactive
same,outcome,[16],inactive
same,outcome,[18],inactive
same,outcome,[19],inactive
CC(C)OP(=O)(CP(=O)(OC(C)C)OC(C)C)OC(C)C,outcome,[1],inactive
same,outcome,[2],inactive
same,outcome,[3],inactive
same,outcome,[4],inactive
same,outcome,[17],inactive
same,outcome,[5],inactive
same,outcome,[7],inactive
same,outcome,[8],inactive
same,outcome,[9],inactive
same,AC50,[10],7.59 µM (active)
same,outcome,[11],inactive
same,outcome,[13],inactive
same,outcome,[14],inactive
same,outcome,[15],inactive
same,outcome,[16],inactive
same,outcome,[18],inactive
same,outcome,[19],inactive
CN(CCOc1ccc(CC2SC(=O)NC2=O)cc1)c1ccccn1 (centres undefined),outcome,[1],inactive
same,outcome,[2],inactive
same,outcome,[3],inactive
same,outcome,[4],inactive
same,outcome,[17],inactive
same,outcome,[6],inactive
same,outcome,[7],inactive
same,AC50,[8],66.1 µM (active)
same,outcome,[9],inactive
same,AC50,[10],6.08 µM (active)
same,AC50,[12],9.64 µM (active)
same,outcome,[13],inactive
same,outcome,[14],inactive
same,AC50,[15],5.58 µM (active)
same,outcome,[16],inactive
same,outcome,[19],inactive
c1ccc(CCCc2ccccn2)cc1,outcome,[1],inactive
same,outcome,[2],inactive
same,outcome,[3],inactive
same,outcome,[4],inactive
same,outcome,[17],inactive
same,outcome,[5],inactive
same,outcome,[6],inactive
same,AC50,[7],81.5 µM (active)
same,AC50,[8],67 µM (active)
same,outcome,[9],inactive
same,AC50,[10],100 µM (active)
same,outcome,[12],inactive
same,outcome,[13],inactive
same,outcome,[14],inactive
same,outcome,[15],inactive
same,outcome,[16],inactive
same,outcome,[18],inactive
same,outcome,[19],inactive
